Inhibition data for 27 compounds are collected here from PubChem BioAssay AID1578 (Sanford-Burnham Center for Chemical Genomics, 2009).

Screen size: about 290,000 compounds; about 3,000 (1%) were called active. Cut-off read from the data, not from the text of the source: active = inhibition mostly above about 36% (no sharp cut-off); inactive = mostly below about 34%. Many of the other results were omitted from the sample, so actives are more common in it than they were.

A short description of this assay: inhibition of NOD1-driven NF-kB reporter – cell-based, luminescence, uHTS, primary screen (AID 1578).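 Note: HEK-293T reporter cells stimulated with the NOD1 agonist gamma-tri-DAP.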 As to conditions: NOD1-driven NF-kB luciferase reporter cells, at 4 µM, stronger effect = higher value. Background: Reporter assays use an easily measured gene product as a stand-in for the process of interest.
In general, inhibition refers to the drop in the measured response relative to a control, in per cent. As to `O=C(Nc1cccc(-c2nnc(-c3ccccc3)o2)c1)C1CC1`, the inhibition was 2.9% (inactive).

Consider `CN(C(=O)Nc1ccccc1)C1CCCc2ccccc21` (configuration not stated), for which the inhibition was -3.4% (inactive).

For `Cc1ccccc1OCC(=O)Nc1cccc(C(=O)O)c1`, the inhibition was 92% (active).

For `COc1ccc(/C=N/Nc2ccc(C(=O)O)cc2)cc1OC`, the inhibition is -8.6% (inactive).

On to `CCCCNC(=O)N1CCN(c2ccccc2OC)CC1`, for which the inhibition is -17.5% (inactive).

Regarding `COc1ccc(N2CCN(C(CNC(=O)C(=O)NCc3ccc4c(c3)OCO4)c3ccco3)CC2)cc1` (configuration not stated), the inhibition was -7.2% (inactive).

Regarding `Cc1cc(NC(=O)CSc2nc3ccsc3c(=O)n2CCCC(=O)NCCc2ccccc2)no1`, the inhibition is -20% (inactive).

On to `Cc1cc(C)n(C(=O)/C(C#N)=N\Nc2ccccc2[N+](=O)[O-])n1`, for which the inhibition was -30.2% (inactive).

For `CC1(C)CC(N2CCN(c3ccccc3)CC2)=CC(=[N+]2CCCC2)C1`, the inhibition is 55% (inactive).

On to `N#CCOC(=O)[C@H](Cc1ccccc1)N1C(=O)c2ccccc2C1=O`, for which the inhibition was -3.8% (inactive).

For `Nc1ccccc1Nc1cc(-c2ccccc2)[nH]n1`, the inhibition was 48.4% (active).

For `Cc1cnc(NC(=O)c2c(-c3ccccc3)noc2C)s1`, the inhibition is 2.4% (inactive).

Take `CC(=O)Nc1ccccc1C(F)(F)F`: the inhibition is 5.2% (inactive).

For `COc1cc2c(cc1OC)CN(CC(=O)Nc1ccc(C)c(S(=O)(=O)N3CCOCC3)c1)CC2`, the inhibition was -14.6% (inactive).

For the compound `Cc1ccc(CNC(=O)CCS(=O)(=O)Cc2ccc(C)cc2)cc1`, the inhibition is 15.8% (inactive).

Regarding `CC1CCN(C(=O)C2CCN(S(=O)(=O)c3ccc(-n4cnnn4)cc3)CC2)CC1`, the inhibition was -10.6% (inactive).

As to `Cc1cc([N+](=O)[O-])ccc1NC(=O)Nc1ccc(F)cc1F`, the inhibition was -5% (inactive).

Consider `CN(Cc1ccccc1)c1ncnc2ccc(Br)cc12`, for which the inhibition is 10.2% (inactive).

With `Cc1cccc(-c2nc3c(c(SCC(N)=O)n2)CCCC3)c1`, the inhibition was -10.2% (inactive).

On to `CCCCc1n[nH]c2c1/C(=N/O)CC(C)(C)C2`, for which the inhibition was -12.1% (inactive).

In the case of `O=C(/C=C/c1ccc(OC(F)F)cc1)Nc1cccc(S(=O)(=O)N2CCOCC2)c1`, the inhibition was -23.1% (inactive).

Regarding `CCOC(=O)/C(=C\c1cccc(O)c1)c1nc2sc(C)c(C)c2c(=O)[nH]1`, the inhibition was 105% (active).

Turning to `CCc1ccc(N(CC(=O)N2CCN(Cc3ccccc3)CC2)S(C)(=O)=O)cc1`, the inhibition is -32.3% (inactive).

For the compound `Cc1ccnc(N2CCN(C(=O)CSc3nc4ccccc4nc3N3CCC(C)CC3)CC2)c1`, the inhibition was 3.8% (inactive).

Take `O=C(Cc1ccc(-n2c(=O)c3ccccc3n(Cc3cccc([N+](=O)[O-])c3)c2=O)cc1)NCC1CCCO1` (configuration not stated): the inhibition is 5.4% (inactive).

In the case of `O=C(COC(=O)CNS(=O)(=O)c1ccccc1)Nc1ccc(Cl)cn1`, the inhibition is -21% (inactive).

Consider `C=C(C)CNC(=O)c1ccc(OC2CCN(S(=O)(=O)N(C)C)CC2)cc1`, for which the inhibition is -27.4% (inactive).
